SMILES strings stand for the structures. Active and inactive are the calls of the source.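 Rule for the calls, unless noted: active = NADPH fluorescence slope more negative than the mean of all samples by about 3 SD, 99.7% confidence; inactive = the rest.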

A short description of assay [1]: inhibitors of TNFa-induced NFkB p65 translocation, primary screen, imaging, HUVEC, MLSMR starter and 10KST1 sets (AID 438;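 active = inhibition above 20% together with a positive visual image hit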;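 note: compound added about 3h40 before a 20 min TNFalpha stimulation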;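 for inhibition: signal is the nuclear over cytoplasmic p65 intensity ratio per well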). To be noted: HUVEC TNFa-induced p65 nuclear translocation; cell count: measured here: nuclei count (cytotoxicity indicator), at 2.08 µM; inhibition: at 2 µM, stronger effect = higher value, 0% TNFa-plus-vehicle, 100% no-TNFa wells.
The nature of assay [2]: reduction of polyQ htt aggregates in cells – imaging, exon1htt(103Q)mCFP cells, high-content imaging, primary screen (AID 483;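 active = visual image review flags a hit and inhibition of aggregation exceeds 20%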;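 note: compound exposure lasted 3 days before fixation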;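 for nuclei count: percent of the per-plate median nuclei count of sample wells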). The conditions noted are these: exon1htt(103Q)mCFP cell line, aggregate imaging, at 2 µM; inhibition of aggregation: stronger effect = higher value; nuclei count: measured here: cell count, toxicity.
Assay [3] can be described thus: endothelial E-selectin expression blockers – imaging, HUVEC, immunofluorescence, MLSMR starter and 10KST1 sets, primary screen (AID 487;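 active = visually confirmed hit in the image check and inhibition above 20%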;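 for inhibition: signal is fraction of cell area covered by stained E-selectin grains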;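 for nuclei count: 100% = median nuclei count of all wells on the same plate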). The conditions noted are these: HUVEC TNFalpha-induced E-selectin immunofluorescence imaging, at 2 µM; inhibition: stronger effect = higher value; nuclei count: measured here: cell number, toxicity.
For assay [4], the target named is Voltage-gated potassium channel subunit beta-2 (Rattus norvegicus) (UniProt P62483). Briefly: inhibitors of rat Kvbeta2 reductase activity – biochemical, NADPH fluorescence, primary screen (AID 622;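 active = fluorescence slope higher than the sample average by over 3 SD, cut at about -0.22 in these data, passing the limit was not always enough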;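 note: slope of raw intensity against log time taken from 70 to 1610 s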). To be noted: recombinant KvBeta, 4-cyanobenzaldehyde reduction, at 10 µM, stronger effect = higher value.
Sequence of Voltage-gated potassium channel subunit beta-2 (Rattus norvegicus) (P62483 whole entry, looked up): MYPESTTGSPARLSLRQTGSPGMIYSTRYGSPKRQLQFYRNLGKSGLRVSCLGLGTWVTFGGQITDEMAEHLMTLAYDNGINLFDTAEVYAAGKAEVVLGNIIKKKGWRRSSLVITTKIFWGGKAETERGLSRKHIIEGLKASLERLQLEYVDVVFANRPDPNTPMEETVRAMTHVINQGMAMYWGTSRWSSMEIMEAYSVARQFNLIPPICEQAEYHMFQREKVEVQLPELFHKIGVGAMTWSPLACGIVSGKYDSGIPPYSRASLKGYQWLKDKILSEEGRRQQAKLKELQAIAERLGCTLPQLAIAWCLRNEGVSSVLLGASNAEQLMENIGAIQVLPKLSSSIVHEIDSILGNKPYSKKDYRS
The target is the same in assay [5]. Briefly: enhancers of rat Kvbeta2 NADPH turnover – biochemical, NADPH fluorescence, primary screen (AID 623).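 Note: fluorescence intensity change per second fitted from 20 to 320 s.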 The conditions noted are these: Recombinant KvBeta, NADPH fluorescence decrease slope, 10 min; at 10 µM; stronger effect = lower value.
In assay [6] the target is Alpha-2C adrenergic receptor (Homo sapiens) (UniProt P18825). Put plainly: compounds altering alpha2C-coupled GIRK flux – cell-based, HEK293 alpha2C/GIRK1/2, thallium flux, primary screen (AID 624;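 active = fluorescence slope after compound addition differing from the mean of all screened samples at 99.7% confidence, in either direction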;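 note: slope of fluorescence ratio to pre-addition baseline per second over 15 to 24 s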). The conditions noted are these: thallium flux BTC fluorescence, at 10 µM, actives lie on both sides.
Sequence of Alpha-2C adrenergic receptor (Homo sapiens) (P18825 whole entry, looked up): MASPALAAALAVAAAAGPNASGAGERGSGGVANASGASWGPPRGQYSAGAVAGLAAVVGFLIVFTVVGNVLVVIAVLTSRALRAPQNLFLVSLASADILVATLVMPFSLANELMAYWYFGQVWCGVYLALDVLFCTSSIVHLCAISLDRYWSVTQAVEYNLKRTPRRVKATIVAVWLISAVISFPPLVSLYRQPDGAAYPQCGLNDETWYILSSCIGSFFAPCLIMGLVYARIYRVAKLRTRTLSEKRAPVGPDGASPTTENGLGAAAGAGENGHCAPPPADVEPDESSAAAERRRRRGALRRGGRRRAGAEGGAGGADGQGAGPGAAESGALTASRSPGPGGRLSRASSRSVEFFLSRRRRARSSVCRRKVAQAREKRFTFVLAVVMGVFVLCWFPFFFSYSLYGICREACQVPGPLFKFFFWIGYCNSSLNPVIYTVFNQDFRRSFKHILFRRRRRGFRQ
Assay [7] can be described thus: blockers of RIG-like receptor reporter activation – cell-based, Sendai virus stimulus, luciferase, 10K MLSCN set, TLR/RLR signaling modifier project, primary screen (AID 602276;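 active = inhibition at or above 50% at 10 µM; inactive = inhibition below 50%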;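 note: firefly luciferase from ISG56 promoter only with Renilla not read in this screen; 0% = Sendai virus plus DMSO and 100% = medium plus DMSO without virus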). The conditions noted are these: HEK293 RL24 IRF3 luciferase reporter, at 10 µM, stronger effect = higher value. A general note: In a reporter assay the amount or activity of a reporter protein is the signal.

A short description of assay [8]: TLR3 IRF3 reporter activation blockers – cell-based, poly I:C stimulus, luciferase, 10K MLSCN set, primary screen (AID 602277;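 active = inhibition of the reporter signal at or above 50%; inactive = inhibition below 50%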). The conditions noted are these: HEK293-TLR3 RL24 IRF3 luciferase reporter, at 10 µM, stronger effect = higher value.

In general, inhibition refers to the change of the read-out against control, counted positive when it falls. As to `CCOC(=O)c1ccc(NC(=O)CCc2nc(-c3cccc(C)c3)no2)cc1`, the cell count in assay [1] is 387. The inhibition in assay [1] was 12.6% (inactive); in assay [3], -1% (inactive); in assay [7] it was -14.6% (inactive); in assay [8] it was -24% (inactive). For the same compound, the inhibition of aggregation in assay [2] was -10.1% (inactive). Also, the nuclei count is 102% in assay [2] and 100% in assay [3]. For the same compound, the fluorescence slope in assay [4] is -0.565 (inactive). Moreover, the NADPH fluorescence slope in assay [5] is -6.8e-05 (inactive). Also, the slope in assay [6] was 0.00651 (inactive).
Regarding `O=C(CN(C(=O)CCC(=O)Nc1nccs1)c1ccccc1F)NCC1CCCO1` (stereo not drawn), the cell count in assay [1] turned out to be 343. For the same compound, the inhibition in assay [1] is -0.8% (inactive); in assay [3], -19.4% (inactive); in assay [7], 8.97% (inactive); in assay [8] it was 15.4% (inactive). Also, the inhibition of aggregation in assay [2] is 6% (inactive). The nuclei count in assay [2] is 87.3%; in assay [3] it was 124%. Further, the fluorescence slope in assay [4] was -0.609 (inactive). Moreover, the NADPH fluorescence slope in assay [5] is -1.3e-06 (inactive). The slope in assay [6] was 0.00439 (inactive).
Turning to `O=C(C1CC1)N1CCc2cc(Br)cc(S(=O)(=O)N3CCOCC3)c21`, the cell count in assay [1] is 300. The inhibition is 2.2% (inactive) in assay [1], -22.9% (inactive) in assay [3], 15.4% (inactive) in assay [7] and 24.8% (inactive) in assay [8]. In addition, the inhibition of aggregation in assay [2] is -4.4% (inactive). In addition, the figures for the nuclei count in assay [2] and in assay [3] were 106% and 112%, respectively. The fluorescence slope in assay [4] was -0.59 (inactive). Also, the NADPH fluorescence slope in assay [5] is -3.6e-05 (inactive). Moreover, the slope in assay [6] is 0.00736 (inactive).
Turning to `CCCCC(=O)NCCNc1nc2c(c(=O)n(C)c(=O)n2C)n1Cc1ccccc1`, the cell count in assay [1] was found to be 555. Besides, the inhibition in assay [1] was -6.3% (inactive); in assay [3], 28.6% (inactive); in assay [7] it was 15.2% (inactive); in assay [8] it was 24.6% (inactive). Also, the inhibition of aggregation in assay [2] was -14.2% (inactive). The nuclei count in assay [2] was 105%; in assay [3], 106%. Besides, in assay [4], the fluorescence slope is -0.615 (inactive). Besides, in assay [5], the NADPH fluorescence slope is -5.2e-06 (inactive). Besides, in assay [6], the slope is 0.00636 (inactive).
Take `COc1cccc(NC(=O)N(Cc2ccco2)C(C)c2cccs2)c1` (stereo not drawn): in assay [1], the cell count came to 734. The inhibition in assay [1] was -12.7% (inactive); in assay [3], -52.3% (inactive); in assay [7] it was 11% (inactive); in assay [8] it was 15.1% (inactive). For the same compound, the inhibition of aggregation in assay [2] was -16.2% (inactive). Further, the nuclei count in assay [2] is 103%; in assay [3], 114%. The fluorescence slope in assay [4] was -0.469 (inactive). For the same compound, the NADPH fluorescence slope in assay [5] is 2.7e-05 (inactive). Besides, in assay [6], the slope was 0.00569 (inactive).
As to `COc1cc(S(=O)(=O)N(C)C)ccc1F`, the cell count in assay [1] stood at 333. In addition, the inhibition in assay [1] was -4.5% (inactive); in assay [3], -114% (inactive); in assay [7], 17.1% (inactive); in assay [8], 9.1% (inactive). In addition, the inhibition of aggregation in assay [2] is 5.9% (inactive). Further, the values for the nuclei count in assay [2] and in assay [3] were 87.4% and 116%, respectively. Also, the fluorescence slope in assay [4] was -0.413 (inactive). For the same compound, the NADPH fluorescence slope in assay [5] was -5e-05 (inactive). Besides, in assay [6], the slope is 0.00561 (inactive).
With `COc1cc(OC)c(C2C(C#N)=C(N)OC3=C2C(=O)CC(C)(C)C3)cc1OC` (stereo not drawn), the cell count in assay [1] came to 407. Also, the inhibition is -2.7% (inactive) in assay [1], -27.1% (inactive) in assay [3], -2.62% (inactive) in assay [7] and 5.85% (inactive) in assay [8]. The inhibition of aggregation in assay [2] was 22.2% (inactive). In addition, the nuclei count in assay [2] turned out to be 88.4%; in assay [3], 104%. For the same compound, the fluorescence slope in assay [4] was -0.501 (inactive). In addition, the NADPH fluorescence slope in assay [5] was -3.5e-05 (inactive). In addition, the slope in assay [6] is 0.00648 (inactive).
As to `CCCCN(C(=O)c1ccc(Cl)cc1)C1CC2CCC(C1)N2C` (stereo not drawn), in assay [1], the cell count worked out at 588. Further, the inhibition was 6.5% (inactive) in assay [1], -93.1% (inactive) in assay [3], -6.18% (inactive) in assay [7] and 35.3% (inactive) in assay [8]. Also, in assay [2], the inhibition of aggregation was 5.4% (inactive). Moreover, the values for the nuclei count in assay [2] and in assay [3] were 114% and 116%, respectively. For the same compound, the fluorescence slope in assay [4] was -0.561 (inactive). Besides, the NADPH fluorescence slope in assay [5] was -6.5e-05 (inactive). For the same compound, the slope in assay [6] was 0.0056 (inactive).
With `O=C(NCCCN1CCCC1=O)c1ccc2c(=O)n(Cc3ccco3)c(=S)[nH]c2c1`, the cell count in assay [1] turned out to be 653. The inhibition in assay [1] was -16.6% (inactive); in assay [3], -69.5% (inactive); in assay [7] it was 0.725% (inactive); in assay [8] it was -15.6% (inactive). For the same compound, the inhibition of aggregation in assay [2] is -35.1% (inactive). Further, the results for the nuclei count in assay [2] and in assay [3] were 74% and 101%, respectively. Further, the fluorescence slope in assay [4] is -0.572 (inactive). Also, in assay [5], the NADPH fluorescence slope was 2.7e-05 (inactive). For the same compound, in assay [6], the slope was 0.00624 (inactive).
As for `O=C(CCCc1cccs1)Nc1nc2c(s1)CCCC2`, the cell count in assay [1] was 613. For the same compound, the inhibition was 9.3% (inactive) in assay [1], -164% (inactive) in assay [3], -29.3% (inactive) in assay [7] and -48.8% (inactive) in assay [8]. In assay [2], the inhibition of aggregation is -20.4% (inactive). In addition, the nuclei count in assay [2] was 102%; in assay [3], 150%. Also, in assay [4], the fluorescence slope is -0.461 (inactive). For the same compound, in assay [5], the NADPH fluorescence slope is -2.9e-05 (inactive). Besides, in assay [6], the slope is 0.00629 (inactive).
Take `O=C(C1CCCN(S(=O)(=O)c2ccc(Br)s2)C1)N1CCCCCC1` (stereo not drawn): in assay [1], the cell count came out at 217. In addition, the inhibition in assay [1] was -1.9% (inactive); in assay [3], 30.6% (inactive); in assay [7], 2.37% (inactive); in assay [8] it was 13.4% (inactive). In addition, the inhibition of aggregation in assay [2] is 5.7% (inactive). The nuclei count worked out at 75.1% in assay [2] and 31.6% in assay [3]. Besides, the fluorescence slope in assay [4] was -0.378 (inactive). Moreover, the NADPH fluorescence slope in assay [5] was -4.5e-05 (inactive). In addition, in assay [6], the slope is 0.00305 (inactive).
With `Cc1ccccc1NC(=O)C1CCCN(S(=O)(=O)c2cnc[nH]2)C1` (stereo not drawn), the cell count in assay [1] amounted to 726. Further, the inhibition in assay [1] is -11% (inactive); in assay [3] it was -26.7% (inactive); in assay [7] it was 10.6% (inactive); in assay [8], 32.6% (inactive). In addition, the inhibition of aggregation in assay [2] was 21.2% (inactive). In addition, the values for the nuclei count in assay [2] and in assay [3] were 109% and 124%, respectively. Further, the fluorescence slope in assay [4] is -0.564 (inactive). Further, the NADPH fluorescence slope in assay [5] was -2e-05 (inactive). The slope in assay [6] was 0.0067 (inactive).
In the case of `Cc1ccc(OCC(O)CN2C(=O)NC(C)(C)C2=O)cc1C` (stereo not drawn), the cell count in assay [1] came out at 673. In addition, the inhibition in assay [1] is -2.9% (inactive); in assay [3] it was -19.6% (inactive); in assay [7], 5.76% (inactive); in assay [8], 24.9% (inactive). Besides, the inhibition of aggregation in assay [2] was -21.4% (inactive). The nuclei count in assay [2] amounted to 107%; in assay [3], 112%. Besides, in assay [4], the fluorescence slope is -0.537 (inactive). In addition, the NADPH fluorescence slope in assay [5] is -2.6e-05 (inactive). Further, the slope in assay [6] was 0.00799 (inactive).

The values are drawn from PubChem BioAssay.
